RE007 growth inh – less growth of the S. pombe RE007 Vpr strain | S. pombe RE007 Vpr strain, BacTiter-Glo ATP luminescence, 24 h | Potency, µM (series often up to 92.2 µM), for inactives: top-dose activity change, negative = less growth, most hits filed as inhibitors | actives 0.21% (n = 360,000) | AID 651644; active = well fitted falling curve with a large enough effect; inconclusive = small, poorly fitted or top-dose-only effect; inactive = no such curve, though single readings can be large or run the other way; note: % is set by controls: 0 for no effect and ±100 for the full control effect; nearly all actives have a fitted effect of over 50% in size
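Fission yeast strain RE007, carrying one chromosomally integrated HIV-1 vpr copy, was seeded at OD 0.01 in PMG+AL medium with 23 nL pinned compound. After 24 h at 30 °C and 99% humidity, viability was read by BacTiter-Glo luminescence.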
TbPYK inhibitor – blocks Trypanosoma brucei pyruvate kinase; Q57TT1; TbPYK enzyme, Kinase-Glo Plus ATP luminescence, 45 min; Potency, µM (series often up to 76.8 µM), inactives show at the highest dose activity, negative = inhibition, usual class: inhibitors; AID 624173; actives 0.12% (n = 410,000); note: % is set by controls: 0 for no effect and ±100 for the full control effect; nearly all actives have a fitted effect of over 50% in size
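Luminescent Kinase-Glo Plus end-point after 45 min room-temperature reaction of T. brucei pyruvate kinase started with 130 uM ADP (final). Buffer TEA 50 mM pH 7.2 with KCl, MgCl2, BSA, Tween-20; titration-based qHTS with fitted concentration-effect curves.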
Sm TGR inh – inhibitors of Schistosoma mansoni thioredoxin glutathione reductase | Q962Y6 | purified TGR, DTNB reduction, TNB absorbance 405 nm | actives 3% (n = 360,000) | Potency, µM (top dose mostly 114 µM), for inactives: top-dose activity change, negative = inhibition, hits mostly inhibitors | AID 485364; note: % is set by controls: 0 for no effect and ±100 for the full control effect; nearly all actives have a fitted effect of over 60% in size
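Kinetic colorimetric format: TGR-catalysed, NADPH-driven DTNB reduction monitored via TNB absorbance. Enzyme dispensed at 20 nM; compound exposure 15 min at room temperature before reaction start.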
SARS PLP yeast – blocks SARS-CoV papain-like protease in a yeast assay | S. cerevisiae expressing SARS-CoV PLpro, growth rescue | Potency, µM (doses to about 32.9 µM), without a hit: at the highest dose activity, positive = growth rescue, most hits filed as activators | actives 0.19% (n = 330,000); calls by dose curve; note: 0% is about no effect; nearly all actives have a fitted effect of over 55% in size
AmpC no deterg – blocks E. coli AmpC beta-lactamase in detergent-free assay; AmpC nitrocefin hydrolysis, absorbance 480 nm, 0.0001% Triton; Potency, µM (series often up to 57.1 µM), without a hit: at the top dose activity change, negative = inhibition, actives largely listed as inhibitors; actives 0.52% (n = 330,000); P00811;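 note: plate controls were no compound for no effect and no enzyme for full effect; nearly all actives have a fitted effect of over 20% in size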
Target sequence (P00811 whole entry, looked up): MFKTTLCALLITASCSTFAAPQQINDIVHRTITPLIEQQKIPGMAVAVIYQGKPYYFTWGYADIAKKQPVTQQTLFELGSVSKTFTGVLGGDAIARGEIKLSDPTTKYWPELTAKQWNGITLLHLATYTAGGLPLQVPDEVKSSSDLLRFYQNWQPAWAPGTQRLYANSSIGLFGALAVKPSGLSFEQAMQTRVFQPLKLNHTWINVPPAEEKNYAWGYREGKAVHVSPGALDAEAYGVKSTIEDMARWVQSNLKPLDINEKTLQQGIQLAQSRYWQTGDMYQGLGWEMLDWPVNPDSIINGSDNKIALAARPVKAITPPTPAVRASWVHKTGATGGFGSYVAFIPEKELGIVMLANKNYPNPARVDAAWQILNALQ
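20 mM phosphate pH 7.0 + 0.01% (detergent screen) or 0.0001% Triton X-100; 5.3 nM AmpC reagent; cpd preinc 15 min RT; nitrocefin (800 uM stock) to start; A480 q20 s × 4 min; Activity was normalised to no-enzyme and no-compound control wells.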
AmpC inh detg – blocks E. coli AmpC beta-lactamase in detergent assay; AmpC hydrolysis of nitrocefin, absorbance 480 nm, 0.01% Triton; Potency, µM (series often up to 114 µM), inactives show at the highest dose activity change, negative = inhibition, usual class: inhibitors; actives 0.041% (n = 370,000);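 note: 0% = no-compound wells and -100% = no-enzyme wells; nearly all actives have a fitted effect of over 25% in size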
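20 mM phosphate pH 7.0 + 0.01% (detergent screen) or 0.0001% Triton X-100; 5.3 nM AmpC reagent; cpd preinc 15 min RT; nitrocefin (800 uM stock) to start; A480 q20 s × 4 min; Activity was normalised to no-enzyme and no-compound control wells.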
* hit, by the source's call; ? = inconclusive; . = no result given; [ ] = another dose, or the depositor's remark. Shown are actives, neighbours in structure and some others; about 3.3% of the full set was active somewhere. Unless noted, calls come from the whole dose curve; as a rule, active = well fitted curve in the direction sought with a large enough effect; inconclusive = small, poorly fitted or top-dose-only effect, or another doubt; inactive = no such curve, though single readings can be large; an effect the other way counts as inactive or inconclusive. Potency is the fitted concentration of half-maximal effect.

SMILES | RE007 growth inh | TbPYK inhibitor | Sm TGR inh | SARS PLP yeast | AmpC no deterg | AmpC inh detg
CCS(=O)(=O)N1CCN(C(=O)c2ccco2)CC1 | 13% | -1% | 35% | 2% | -8% | ?
Cn1c(=O)c2c(nc(SCC(=O)Nc3ccc(F)cc3)n2Cc2ccccc2F)n(C)c1=O | . | -2% | -5% | . | . | -4%
COCCNC(=O)Cn1c(=O)n(-c2ccc(C)c(C)c2)c(=O)c2c3c(sc21)CCCCC3 | . | -4% | 0% | . | . | 19%
Cc1cc(/C=C2\SC(=S)NC2=O)c(C)n1-c1ccc(O)cc1 | 0% | -15% | -27% | -5% | 11µM* | -3%
CCc1cc(=O)oc2cc(OC(=O)CN3C(=O)NC4(CCCC4)C3=O)ccc12 | -13% | -13% | ? | -2% | -13% | 3%
O=C(NCc1ccco1)c1ccc(-c2ccccc2Cl)o1 | -25% | -5% | 25µM* | -28% | -40% | -4%
CC(C)c1ccc(N=c2c([N+](=O)[O-])nn(-c3ccc4c(c3)OCCO4)n2O)cc1 | 27% | 8% | 13µM* | 2% | ? | ?
Cc1ccc(NS(=O)(=O)c2ccc(C(=O)N3CCCC(C(F)(F)F)C3)cc2)cc1 (stereo not given) | -16% | 0% | 2% | -1% | 35µM* | ?
N#Cc1ccccc1Cn1c(SCC(=O)Nc2ccc(F)cc2)nc2ccccc21 | . | 2% | 6% | . | . | 3%
Cc1ccc(NC(=O)c2cc(NC(=O)c3ccco3)ccc2N2CCOCC2)cc1 | -3% | 0% | 1% | -2% | -6% | -2%
O=C1CC(Nc2ccc(N3CCOCC3)cc2)C(=O)N1c1ccccc1 (stereo not given) | 18% | -19% | 35µM* | 4% | -18% | -1%
CC(=C/c1ccccc1)/C=N/n1c(-c2ccco2)n[nH]c1=S | -15%[3.69 µM] | . | 9% | -32% | -10% | -7%
CC(C)C[C@@H](NC(=O)[C@H](Cc1ccccc1)NC(=O)c1cnccn1)B(O)O | . | 2% | . | . | . | .
Oc1oc(C=Nc2ccc(F)cc2F)c2ccccc12 | 12% | -5% | 50µM* | 1% | -28% | 7%
COc1ccc2c(CNC3CCCC3)c(C(=O)O)n(Cc3ccccc3C)c2c1 | . | 7% | -1% | . | . | 22%
CCC(Sc1ccc(C(=O)O)cc1)C(=O)O (stereo not given) | 15% | 2% | 3% | 10% | -13% | -1%
CCOC(=O)c1c(C)oc2ncnc(N3CCN(c4ccccc4F)CC3)c12 | . | -8% | 40% | . | . | 5%
Cc1cc(C)c(S(=O)(=O)Nc2ccc3oc(C)c(C(=O)OC(C)C)c3c2)cc1C | . | -5% | -2% | . | . | 16%
NNc1nc(C(F)(F)F)nc2ccccc12 | -2% | 2% | 6% | -2% | -13% | -1%
CCc1ccccc1NC(=O)CSc1ncc2c(n1)-c1ccccc1N(C)S2(=O)=O | . | 1% | 2% | . | . | -2%
Cc1ccc(C(=O)N2CCN(C(=O)c3ccccc3)C2c2ccc(N(C)C)cc2)cc1 (stereo not given) | . | -7% | 3% | ? | 46% | 7%
COc1ccc(CC(=O)n2[nH]c(=O)cc(C)c2=O)cc1OC | -7% | ? | 22µM* | 0% | -12% | 2%
COc1cc(/C=N/NC(=O)c2cc(-c3ccco3)nc3ccccc23)cc(OC)c1O | 6% | -2% | 45µM* | -1% | -12% | -2%
C=C1N(C)c2cc([N+](=O)[O-])c(N)cc2C1(C)C | -28% | -15% | 20µM* | 1% | -42% | 3%
S=C(NCc1cccs1)Nc1cc(Cl)cc(Cl)c1 | -11% | -5% | 11µM* | -6% | ? | ?
SMILES | RE007 growth inh | TbPYK inhibitor | Sm TGR inh | SARS PLP yeast | AmpC no deterg | AmpC inh detg
COC(=O)c1cnn(-c2nc(OC)cc(OC)n2)c1C | -14% | 4% | 2% | 19% | -1% | -6%
CSc1nc(-c2ccco2)nn1C(=O)c1ccccc1 | -2% | -9% | 16µM* | -2% | -14% | 3%
Cc1nc2c(c(C)nn2C(C)(C)C)c(C)c1CCC(=O)Nc1ccc(Br)cc1Br | . | 0% | -3% | . | . | -1%
COc1ccc(-c2nc3ccccc3n3c(-c4cccc(C)c4)c4c(=O)n(C)c(=O)n(C)c4c23)cc1OC | . | 0% | 5% | . | . | 26%
O=C(CSc1c[nH]c2ccccc12)N1CCCc2ccccc21 | -13% | -24% | 9% | -7% | 18µM* | ?
COc1ccc(N2CC(NC(=O)COc3ccc4ccccc4c3)CC2=O)cc1OC (stereo not given) | . | 5% | 0% | . | . | 5%
Cc1cc(S(=O)(=O)Nc2cc3c(cc2Cl)n(C)c(=O)c(=O)n3C)ccc1F | . | -1% | -1% | . | . | 23%
CCCOc1ccc(N2C(=O)CC(N3CCC(O)(c4cccc(C(F)(F)F)c4)CC3)C2=O)cc1 (stereo not given) | 32µM* | -6% | -24% | -51% | 102% | -16%
Nc1nc(N2CCCCC2)nc(N(c2ccccc2)c2ccccc2)n1 | -2% | -6% | -12% | 4% | 0.63µM* | ?
COCCNC(=O)CCCn1c(=O)[nH]c2ccsc2c1=O | . | -4% | -5% | . | . | 7%
O=C1C=C(N2CCN(c3ccccn3)CC2)C(=O)c2c(O)ccc(O)c21 | -12% | -17% | . | . | . | .
CCOc1ccc(OCC(=O)c2c(O)c3ccccc3oc2=O)cc1 | -18% | ? | 18µM* | -7% | -58% | -8%
COc1ccc(C(=O)NCc2nnc(SCC(=O)Nc3ccccc3)n2-c2ccc(F)cc2)cc1 | . | 1% | 1% | . | . | 10%
CCCSc1ccccc1C(=O)N1CCN(C(=O)c2ccco2)CC1 | 8% | -1% | -18% | 2% | 40% | 0%
N#Cc1ccc(NC(=O)C2=COCCO2)cc1 | 5% | 3% | 89µM* | -5% | -6% | 5%
COC(=O)c1cc(C)nc2c1c(=O)nc(SCc1ccccc1F)n2C1CC1 | . | -1% | -1% | . | . | 21%
CC[n+]1c(/C=C/C=C/N(C(C)=O)c2ccccc2)sc2ccccc21 | -9% | -15% | 40µM* | -1% | 15% | -15%

Screening results (PubChem)
